# Values joined by “and” are separate entries in the source; they are usually repeats but may differ in a detail not shown here. Identical values can stand only once. Inconclusive results are not listed. Active and inactive are the calls of the source. The calls were made as follows, unless noted: active = hit-call score of the fitted dose curve at least 0.9, where 1 is the maximum; inactive = score below 0.9.
# Legend:
# PGR (gene 5241) = PGR (gene 5241) (UniProt P06401); experiment: TOX21_PR_BLA_Followup_Agonist_ratio: Tox21 HEK293 Progesterone Receptor (PR) Agonism Beta-lactamase Follow-Up Assay, Ratio (AID 2283933; active = hit-call score of the fitted dose curve at least 0.9, where 1 is the maximum)
# Chain of PGR (gene 5241) (P06401 whole entry, looked up): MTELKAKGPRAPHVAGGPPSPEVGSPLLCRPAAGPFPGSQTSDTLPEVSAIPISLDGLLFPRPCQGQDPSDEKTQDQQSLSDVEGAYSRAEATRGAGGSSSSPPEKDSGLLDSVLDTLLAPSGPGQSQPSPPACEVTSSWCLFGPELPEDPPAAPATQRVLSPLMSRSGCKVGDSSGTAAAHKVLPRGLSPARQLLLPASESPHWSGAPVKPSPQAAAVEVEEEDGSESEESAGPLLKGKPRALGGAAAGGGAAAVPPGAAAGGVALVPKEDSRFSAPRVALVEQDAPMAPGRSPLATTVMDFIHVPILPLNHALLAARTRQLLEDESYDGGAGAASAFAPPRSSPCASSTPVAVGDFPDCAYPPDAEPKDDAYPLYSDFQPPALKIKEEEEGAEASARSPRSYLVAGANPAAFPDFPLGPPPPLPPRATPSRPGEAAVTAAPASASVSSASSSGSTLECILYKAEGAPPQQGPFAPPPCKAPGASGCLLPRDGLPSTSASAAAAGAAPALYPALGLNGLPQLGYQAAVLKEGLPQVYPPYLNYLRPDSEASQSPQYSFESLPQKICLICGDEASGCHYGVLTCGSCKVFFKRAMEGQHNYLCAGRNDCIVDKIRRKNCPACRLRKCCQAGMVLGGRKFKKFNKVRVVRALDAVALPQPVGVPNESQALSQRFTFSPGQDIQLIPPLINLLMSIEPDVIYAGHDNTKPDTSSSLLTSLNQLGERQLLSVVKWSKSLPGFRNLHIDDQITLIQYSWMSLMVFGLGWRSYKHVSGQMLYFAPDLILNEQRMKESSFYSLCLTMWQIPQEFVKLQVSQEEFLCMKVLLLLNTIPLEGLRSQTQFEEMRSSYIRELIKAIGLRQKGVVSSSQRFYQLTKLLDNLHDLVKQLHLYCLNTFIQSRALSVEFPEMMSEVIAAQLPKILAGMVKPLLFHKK
# Summary of the method: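 PR-UAS-bla HEK293T cells in medium with 2% charcoal-stripped FBS were dosed after 6 h plating and incubated 16 h at 37C. LiveBLAzer FRET substrate was added for 2 h at room temperature. Cleaved/uncleaved substrate ratio fitted against DMSO; CellTiter-Glo viability run in the same wells.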
# [1] = TOX21_PR_LUC_Followup_Agonist_viability: Viability Assessment in the Tox21 HEK293 Progesterone Receptor (PR) Agonism Luciferase Follow-Up Assay (AID 2283941; active = hit-call score of the fitted dose curve at least 0.9, where 1 is the maximum;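 also: loss of signal means cytotoxicity so actives lower viability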)
# Summary of the method: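 HEK293-PR-A-luc cells, kept in 10% charcoal-stripped FBS medium, were treated with compounds for 16 h at 37C. Viability read as cellular ATP by luciferase-coupled luminescence; loss of signal indicates cytotoxicity.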
# [2] = CCTE_Harrill_HTTr_CellCount_MCF7: CCTE's Cell Proliferation Assessment for the High-Throughput Transcriptomics (HTTr) Platform, Harrill Lab (AID 2284012; active = hit-call score of the fitted dose curve at least 0.9, where 1 is the maximum;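 also: cells exposed to compound for six hours; intended direction is loss of nuclei count meaning fewer cells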)
# Summary of the method: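 MCF7 cells exposed 6 hours to an eight-point dilution series; Hoechst-stained nuclei counted by high-content imaging. Bidirectional curve fitting against DMSO baseline.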
# [3] = tested on: Brachyury (BRA) Protein Expression, Deisenroth Lab, TBXT (gene 6862); experiment: CCTE_Deisenroth_DEVTOX-GLR_legacy_Bra: (Legacy) CCTE's DevTox GLR-Endo Assay Evaluation of Brachyury (BRA) Protein Expression, Deisenroth Lab (AID 2284329)
# Summary of the method: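 Human pluripotent RUES2-GLR line was exposed twice during 48 h differentiation to a 10-point series, 1 nM - 200 uM. Fraction of Bra-positive cells was scored by imaging against pluripotent baseline and fitted after 0.2% DMSO subtraction.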
# [4] = CCTE_Deisenroth_DEVTOX-GLR_legacy_CellCount: (Legacy) Viability Assessment in CCTE's DevTox GLR-Endo Assay, Deisenroth Lab (AID 2284331); conditions: actives raise or lower the signal
# Summary of the method: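 Viability is taken from imaged nuclei counts in fixed RUES2-GLR cultures after 48 h of differentiation under two 24 h-spaced chemical exposures, 10 concentrations from 1 nM to 200 uM, gain or loss versus DMSO baseline.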
# [5] = tested on: SRY-box transcription factor 2 (SOX2) Protein Expression, Deisenroth Lab, SOX2 (gene 6657); experiment: CCTE_Deisenroth_DEVTOX-GLR_legacy_Sox2: (Legacy) CCTE's DevTox GLR-Endo Assay Evaluation of SRY-box transcription factor 2 (SOX2) Protein Expression, Deisenroth Lab (AID 2284346)
# Summary of the method: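 hPSC RUES2-GLR, 384-well; 24 h seed → 48 h endoderm differentiation, 2 doses q24h, 1 nM–200 uM. Fix, nuclear dye, 5 fields/well. Sox2+ cells/cell count; cell positive if >5x BMAD over endoderm ctrl; gain direction vs DMSO.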
# [6] = tested on: SRY-box transcription factor 2 (SOX2) Protein Expression, Deisenroth Lab, SOX2 (gene 6657); experiment: CCTE_Deisenroth_DEVTOX-GLR_Endo_SOX2: CCTE's DevTox GLR-Endo Assay Evaluation of SRY-box transcription factor 2 (SOX2) Protein Expression, Deisenroth Lab (AID 2284412; active = hit-call score of the fitted dose curve at least 0.9, where 1 is the maximum)
# Summary of the method: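 RUES2-GLR human pluripotent cells were seeded 24 h, then differentiated 48 h with two chemical exposures 24 h apart. Cells were fixed, nuclei stained and imaged by high-content microscopy. Endpoint is %SOX2+ cells over cell count, minus 0.2% DMSO control; 10-point series 1 nM–200 uM.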
# [7] = tested on: Brachyury (BRA) Protein Expression, TBXT (gene 6862); experiment: CCTE_Deisenroth_DEVTOX-GLR_Endo_BRA: CCTE's DevTox GLR-Endo Assay Evaluation of Brachyury (BRA) Protein Expression, Deisenroth Lab (AID 2284417)
# Summary of the method: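 Read-out: BRA+ cell count divided by total cell count by high-content imaging (5 fields per well), expressed relative to 0.2% DMSO solvent control. RUES2-GLR cells dosed twice over a 48 h differentiation; concentrations 1 nM - 200 uM.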
# [8] = CCTE_Deisenroth_DEVTOX-GLR_Endo_CellCount: Viability Assessment in CCTE's DevTox GLR-Endo Assay, Deisenroth Lab (AID 2284420)
# Summary of the method: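 RUES2-GLR pluripotent cells seeded 24 h, then differentiated 48 h in defined media with two chemical exposures 24 h apart. Nuclei counted by high-content imaging; 10-point 1 nM–200 uM series; percent change versus 0.2% DMSO.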
# [9] = tested on: SRY-box transcription factor 17 (SOX17) Protein Expression, Deisenroth Lab, SOX17 (gene 64321); experiment: CCTE_Deisenroth_DEVTOX-GLR_Pluri_SOX17: CCTE's DevTox GLR-Pluri Assay Evaluation of SRY-box transcription factor 17 (SOX17) Protein Expression, Deisenroth Lab (AID 2284427; active = hit-call score of the fitted dose curve at least 0.9, where 1 is the maximum)
# Summary of the method: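 RUES2-GLR pluripotent cells were induced toward endoderm over 48 h and received two compound doses 24 h apart, in a 10-point series from 1 nM to 200 uM. The percentage of SOX17+ cells among total cells was measured by high-content imaging and reported minus the 0.2% DMSO control.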
# [10] = CCTE_Shafer_MEA_dev_firing_rate_mean: CCTE's Neural Network Formation Assay for Mean Firing Rate, Shafer Lab (AID 2284031);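 also: curve fitted for loss of firing so AC50 reflects decreased mean firing rate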
# Summary of the method: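 Primary rat cortical neurons on 48-well MEA plates, exposed from plating day 0 with dosing renewed on DIV 5 and 9. Mean well firing rate over active electrodes, recorded days 5, 7, 9, 12, summarised as trapezoidal AUC.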
# [11] = CCTE_Shafer_MEA_dev_per_burst_spike_percent: CCTE's Neural Network Formation Assay for Percent of Spikes in a Burst, Shafer Lab (AID 2284032);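 also: fitted as a decrease in burst spike percentage below DMSO baseline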
# Summary of the method: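 Rat primary cortical neurons on 16-electrode MEA wells, dosed from plating day 0 for 12 days with renewal on DIV 5 and 9; spikes-in-bursts percentage averaged over bursting electrodes, collapsed as AUC across days 5, 7, 9, 12; loss direction versus DMSO.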
# [12] = CCTE_Shafer_MEA_dev_active_electrodes_number: CCTE's Neural Network Formation Assay for Number of Active Electrodes, Shafer Lab (AID 2284040; active = hit-call score of the fitted dose curve at least 0.9, where 1 is the maximum;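 also: potency for loss of active electrodes versus DMSO so lower counts are hits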)
# Summary of the method: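 Primary rat cortical neurons on 16-electrode MEA wells, exposed from day 0 through day 12 with compound renewed at DIV 5 and 9 feeds. Active electrodes (mean firing ≥5 spikes/min) counted at DIV 5, 7, 9, 12; trapezoidal AUC across days, loss-of-signal versus DMSO.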
# [13] = CCTE_Shafer_MEA_dev_bursting_electrodes_number: CCTE's Neural Network Formation Assay for Number of Bursting Electrodes, Shafer Lab (AID 2284043; active = hit-call score of the fitted dose curve at least 0.9, where 1 is the maximum;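 also: potency is for loss of bursting electrodes relative to DMSO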)
# Summary of the method: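 Read-out is the per-well number of electrodes bursting at least once every 2 minutes, recorded on days 5, 7, 9 and 12 and collapsed by trapezoidal area under the curve. Cultures were primary rat cortical neurons on MEA plates, treated continuously from plating.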
# [14] = CCTE_Shafer_MEA_dev_per_burst_interspike_interval: CCTE's Neural Network Formation Assay for Burst Interspike Interval, Shafer Lab (AID 2284044);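 also: mean spike spacing inside bursts as AUC over recordings on days 5 7 9 12; potency for a decrease of within-burst interspike interval below DMSO level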
# Summary of the method: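 Primary rat cortical neurons on 48-well MEA plates, exposed from day 0 through day 12, treatment renewed at DIV 5 and 9. Within-burst interspike interval recorded days 5, 7, 9, 12, well-averaged, summarised as AUC; negative fit versus DMSO.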
# [15] = CCTE_Shafer_MEA_dev_burst_duration_mean: CCTE's Neural Network Formation Assay for Mean Burst Duration, Shafer Lab (AID 2284045);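 also: curve fitted for loss meaning shorter burst duration than DMSO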
# Summary of the method: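 Read-out: average first-to-last-spike interval within single-electrode bursts, averaged over bursting electrodes per well, then summarised as area under the curve across days 5, 7, 9 and 12. Developing rat cortical networks were exposed from day 0.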
# [16] = CCTE_Shafer_MEA_dev_interburst_interval_mean: CCTE's Neural Network Formation Assay for Mean Interburst Interval, Shafer Lab (AID 2284046);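 also: well-mean interburst interval of bursting electrodes as AUC over four recording days; curve fitted for decrease in interburst interval relative to DMSO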
# Summary of the method: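 Developing rat cortical networks on 48-well MEAs receive compound from the day of plating. Burst intervals from each active electrode are averaged per well, and AUC over the recording days is fitted in the negative direction against DMSO.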
# [17] = CCTE_Shafer_MEA_dev_network_spike_number: CCTE's Neural Network Formation Assay for Number of Network Spikes, Shafer Lab (AID 2284048);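 also: synchronized bursts across electrodes counted on days 5 7 9 12 and integrated as AUC; fit as a loss of signal meaning fewer network spikes than DMSO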
# Summary of the method: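 Developing networks of primary rat cortical neurons are treated over 12 days starting at plating, with media and compound fully replaced on DIV 5 and 9. Network spike counts from four recording days are integrated as trapezoidal AUC.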
# [18] = CCTE_Shafer_MEA_dev_network_spike_peak: CCTE's Neural Network Formation Assay for Mean Number of Electrodes in Network Spike, Shafer Lab (AID 2284049);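 also: fitted for loss of signal meaning fewer electrodes in network spikes than DMSO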
# Summary of the method: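 Rat cortical primary culture, 1.5 x 10^5 cells/well, 48-well MEA (16 electrodes/well). Dosing day 0 through DIV 12, full media/compound exchange DIV 5, 9. AxIS adaptive spike detection; AUC over days 5/7/9/12; loss-of-signal vs DMSO.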
# [19] = CCTE_Shafer_MEA_dev_spike_duration_mean: CCTE's Neural Network Formation Assay for Mean Spike Duration, Shafer Lab (AID 2284051);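 also: mean network spike duration pooled as area under curve over DIV 5 to 12 recordings; potency for a decrease in mean network spike duration versus DMSO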
# Summary of the method: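 Readout is the average length of network spikes, clustered firing across electrodes, summed over DIV 5, 7, 9 and 12 as area under the curve. Neurons from rat cortex developed networks on MEA plates under continuous 12-day exposure.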
structure (smiles),measurement,setting,value
O=C(Nc1ccc(Cl)c(Cl)c1)C1CC1,outcome,PGR (gene 5241),inactive
same,outcome,[1],inactive
Cc1ccc(/C=N/n2c(-c3ccccc3)csc2=S)cc1,outcome,[1],inactive
NC(=O)n1c(O)c(C(=O)c2cccs2)c2cc(Cl)ccc21,outcome,PGR (gene 5241),inactive
same,outcome,[1],inactive
Cc1c(N(C)CS(=O)(=O)O)c(=O)n(-c2ccccc2)n1C,outcome,[2],inactive
C=C1C(CCl)(CCl)C2(Cl)C(Cl)C(Cl)C1(Cl)C2(Cl)Cl (centres undefined),outcome,PGR (gene 5241),inactive
C[C@]12C=CC(=O)C=C1[C@@H](F)C[C@@H]1[C@@H]2[C@@H](O)C[C@@]2(C)[C@H]1CC[C@]2(O)C(=O)CO,outcome,[1],inactive
COCCOC(=O)C1=C(C)NC(C)=C(C(=O)OC/C=C/c2ccccc2)C1c1cccc([N+](=O)[O-])c1 (centres undefined),outcome,[1],inactive
CCN(CC)CCNC(=O)c1c(C)[nH]c(/C=C2\C(=O)Nc3ccc(F)cc32)c1C,AC50,[3],6.88 µM (active)
same,AC50,[4],1.63 µM (active)
same,AC50,[5],0.621 µM (active)
same,AC50,[6],2.5 µM (active)
same,AC50,[7],0.826 µM (active)
same,AC50,[8],1.62 µM (active)
same,AC50,[9],1.46 µM (active)
CC(C)C[C@H](NC(=O)[C@H](Cc1ccccc1)NC(=O)c1cnccn1)B(O)O,outcome,PGR (gene 5241),inactive
same,outcome,[1],inactive
C#C[C@]1(O)CC[C@H]2[C@@H]3CCc4cc(OC5CCCC5)ccc4[C@H]3CC[C@@]21C,outcome,[1],inactive
CC(C)C[C@H](NC(=O)[C@H](CCc1ccccc1)NC(=O)CN1CCOCC1)C(=O)N[C@@H](Cc1ccccc1)C(=O)N[C@@H](CC(C)C)C(=O)[C@@]1(C)CO1,outcome,PGR (gene 5241),inactive
O=C1Nc2ccc(Cl)cc2[C@@](C#CC2CC2)(C(F)(F)F)O1,outcome,[2],inactive
COC(=O)C1=C(C)NC(C)=C(C(=O)OCCN2CCN(C(c3ccccc3)c3ccccc3)CC2)C1c1cccc([N+](=O)[O-])c1 (centres undefined),outcome,PGR (gene 5241),inactive
same,outcome,[1],inactive
Oc1ccc(N=Nc2ccccc2)cc1,outcome,PGR (gene 5241),inactive
same,outcome,[1],inactive
CN(C)C(=O)C(CCN1CCC(O)(c2ccc(Cl)cc2)CC1)(c1ccccc1)c1ccccc1,AC50,[10],63.2 nM (active) and 101 nM (active) and 190 nM (active)
same,AC50,[11],514 nM (active) and 244 nM (active) and 1.49 µM (active)
same,AC50,[12],385 nM (active) and 196 nM (active) and 1.21 µM (active)
same,AC50,[13],117 nM (active) and 63.8 nM (active) and 1.19 µM (active)
same,AC50,[14],92.1 nM (active) and 66.7 nM (active) and 493 nM (active)
same,AC50,[15],185 nM (active) and 33.1 nM (active) and 526 nM (active)
same,AC50,[16],581 nM (active) and 249 nM (active) and 2.56 µM (active)
same,AC50,[17],32.8 nM (active) and 102 nM (active) and 172 nM (active)
same,AC50,[18],612 nM (active) and 41.5 nM (active) and 1.81 µM (active)
same,AC50,[19],511 nM (active) and 18.7 nM (active) and 1.15 µM (active)
Cc1nc(Nc2ncc(C(=O)Nc3c(C)cccc3Cl)s2)cc(N2CCN(CCO)CC2)n1,AC50,[3],3.19 µM (active)
same,AC50,[4],0.0582 µM (active)
same,AC50,[5],151 µM (active)
same,AC50,[6],3.15 µM (active)
same,AC50,[7],21.7 µM (active)
same,AC50,[8],0.0574 µM (active)
same,AC50,[9],0.017 µM (active)
CC1(C)[C@@H](O[C@H]2O[C@H](C(=O)O)[C@@H](O)[C@H](O)[C@H]2O[C@@H]2O[C@H](C(=O)O)[C@@H](O)[C@H](O)[C@H]2O)CC[C@]2(C)[C@H]3C(=O)C=C4[C@@H]5C[C@@](C)(C(=O)O)CC[C@]5(C)CC[C@@]4(C)[C@]3(C)CC[C@@H]12,outcome,[2],inactive
Cc1nc2sccn2c(=O)c1CCN1CCC(=C(c2ccc(F)cc2)c2ccc(F)cc2)CC1,AC50,[4],9.28 µM (active)
same,AC50,[5],8.41 µM (active)
same,AC50,[6],20.4 µM (active)
same,AC50,[7],17.7 µM (active)
same,AC50,[8],9.15 µM (active)
same,outcome,[9],inactive
